Test [1] is described as follows: inhibitors of TNFa-induced NFkB p65 translocation, primary screen, imaging, HUVEC, MLSMR starter and 10KST1 sets (AID 438;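 active = inhibition above 20% together with a positive visual image hit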;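 also: compound added about 3h40 before a 20 min TNFalpha stimulation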;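 as to inhibition: signal is the nuclear over cytoplasmic p65 intensity ratio per well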). The settings on record: HUVEC TNFa-induced p65 nuclear translocation; cell count: measured here: nuclei count (cytotoxicity indicator), at 2.08 µM; inhibition: at 2 µM, stronger effect = higher value, 0% TNFa-plus-vehicle, 100% no-TNFa wells.
Test [2] in a line: inhibitors of mutant huntingtin aggregation, primary screen, imaging, exon1htt(103Q)mCFP cells, high-content imaging (AID 483;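 active = visual image review flags a hit and inhibition of aggregation exceeds 20%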;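 also: compound exposure lasted 3 days before fixation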;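 as to nuclei count: percent of the per-plate median nuclei count of sample wells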). Particulars: exon1htt(103Q)mCFP cell line, aggregate imaging, at 2 µM; inhibition of aggregation: stronger effect = higher value; nuclei count: measured here: cell count, toxicity.
Test [3] in a line: inhibitors of E-selectin induction by TNFa, primary screen, imaging, HUVEC, immunofluorescence, MLSMR starter and 10KST1 sets (AID 487;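 active = visually confirmed hit in the image check and inhibition above 20%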;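 as to inhibition: signal is fraction of cell area covered by stained E-selectin grains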;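 as to nuclei count: 100% = median nuclei count of all wells on the same plate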). Particulars: HUVEC TNFalpha-induced E-selectin immunofluorescence imaging, at 2 µM; inhibition: stronger effect = higher value; nuclei count: measured here: cell number, toxicity.
Test [4] addresses Voltage-gated potassium channel subunit beta-2 (Rattus norvegicus) (UniProt P62483). The test is described as follows: KvBeta enzyme negative modulators, primary screen, biochemical, NADPH fluorescence (AID 622;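 active = fluorescence slope higher than the sample average by over 3 SD, cut at about -0.22 in these data, passing the limit was not always enough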;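 also: slope of raw intensity against log time taken from 70 to 1610 s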). The settings on record: recombinant KvBeta, 4-cyanobenzaldehyde reduction, at 10 µM, stronger effect = higher value.
Test [5] has the same target. Kind of test: KvBeta positive modulators, primary screen, biochemical, NADPH fluorescence (AID 623;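 active = NADPH fluorescence slope more negative than the mean of all samples by about 3 SD, 99.7% confidence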;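 also: fluorescence intensity change per second fitted from 20 to 320 s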). Particulars: Recombinant KvBeta, NADPH fluorescence decrease slope, 10 min; at 10 µM; stronger effect = lower value.
For test [6], the target named is Alpha-2C adrenergic receptor (Homo sapiens) (UniProt P18825). Kind of test: modulators of alpha2C/GIRK thallium flux, primary screen, cell-based, HEK293 alpha2C/GIRK1/2 (AID 624).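 Also: slope of fluorescence ratio to pre-addition baseline per second over 15 to 24 s.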 The settings on record: thallium flux BTC fluorescence, at 10 µM, actives lie on both sides.
Alpha-2C adrenergic receptor (Homo sapiens), sequence (P18825 whole entry, looked up): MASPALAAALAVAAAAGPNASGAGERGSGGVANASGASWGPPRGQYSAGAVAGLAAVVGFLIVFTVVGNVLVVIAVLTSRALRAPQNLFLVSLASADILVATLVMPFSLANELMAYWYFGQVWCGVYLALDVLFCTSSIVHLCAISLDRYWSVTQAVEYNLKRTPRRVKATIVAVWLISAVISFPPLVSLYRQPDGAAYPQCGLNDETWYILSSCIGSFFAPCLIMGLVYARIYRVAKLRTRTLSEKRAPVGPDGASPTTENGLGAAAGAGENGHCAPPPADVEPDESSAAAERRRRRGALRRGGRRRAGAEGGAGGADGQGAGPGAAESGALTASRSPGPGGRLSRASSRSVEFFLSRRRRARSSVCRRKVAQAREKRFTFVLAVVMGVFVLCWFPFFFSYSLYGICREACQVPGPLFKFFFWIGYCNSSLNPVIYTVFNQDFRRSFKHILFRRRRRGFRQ
The nature of test [7]: inhibitors of Sendai virus-induced IRF3 signaling, primary screen, TLR/RLR signaling modifier project, cell-based, Sendai virus stimulus, luciferase, 10K MLSCN set (AID 602276;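 active = inhibition at or above 50% at 10 µM; inactive = inhibition below 50%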;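 also: firefly luciferase from ISG56 promoter only with Renilla not read in this screen; 0% = Sendai virus plus DMSO and 100% = medium plus DMSO without virus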). Particulars: HEK293 RL24 IRF3 luciferase reporter, at 10 µM, stronger effect = higher value.
Test [8] can be described thus: inhibitors of poly I:C-induced TLR3 signaling, primary screen, cell-based, poly I:C stimulus, luciferase, 10K MLSCN set (AID 602277;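 active = inhibition of the reporter signal at or above 50%; inactive = inhibition below 50%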). The settings on record: HEK293-TLR3 RL24 IRF3 luciferase reporter, at 10 µM, stronger effect = higher value. For orientation: Reporter assays use an easily measured gene product as a stand-in for the process of interest.

The source made the active and inactive calls.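 The calls were made as follows, unless noted: active = fluorescence slope after compound addition differing from the mean of all screened samples at 99.7% confidence, in either direction; inactive = the rest.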

Voltage-gated potassium channel subunit beta-2 (Rattus norvegicus), sequence (P62483 whole entry, looked up): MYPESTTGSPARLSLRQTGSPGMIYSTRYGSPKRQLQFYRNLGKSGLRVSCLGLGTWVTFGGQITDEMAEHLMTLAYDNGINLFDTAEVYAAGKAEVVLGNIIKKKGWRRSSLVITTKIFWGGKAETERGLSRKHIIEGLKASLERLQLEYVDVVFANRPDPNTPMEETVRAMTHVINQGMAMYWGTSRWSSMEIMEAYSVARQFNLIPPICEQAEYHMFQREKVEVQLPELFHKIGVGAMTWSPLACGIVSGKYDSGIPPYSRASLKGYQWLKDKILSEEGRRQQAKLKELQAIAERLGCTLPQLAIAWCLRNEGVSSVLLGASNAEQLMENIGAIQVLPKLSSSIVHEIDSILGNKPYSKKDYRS

Take `O=C1CC(N2CCN(c3cccc(C(F)(F)F)c3)CC2)C(=O)N1c1ccccc1` (centres undefined): the cell count in test [1] came out at 622. Moreover, the inhibition (as a rule, the drop in the measured response relative to a control, in per cent) in test [1] is -1.5% (inactive); in test [3], 64.7% (active); in test [7], 7.76% (inactive); in test [8], 27.1% (inactive). Further, the inhibition of aggregation in test [2] was -3.8% (inactive). Further, the nuclei count in test [2] is 117%; in test [3], 75.3%. The fluorescence slope in test [4] is -0.473 (inactive). Also, the NADPH fluorescence slope in test [5] is -1.5e-05 (inactive). In test [6], the slope is 0.00274 (inactive).

As to `COC(=O)c1ccc(NC(=O)Cn2nnc3ccccc32)cc1`, the cell count in test [1] was 445. The inhibition in test [1] was -10.2% (inactive); in test [3], -8.2% (inactive); in test [7], -21.8% (inactive); in test [8] it was -69.7% (inactive). In test [2], the inhibition of aggregation was 8.3% (inactive). For the same compound, the nuclei count in test [2] and in test [3] was 134% each time. The fluorescence slope in test [4] was -0.377 (inactive). The NADPH fluorescence slope in test [5] is -5.8e-05 (inactive). Besides, the slope in test [6] is 0.0057 (inactive).

For the compound `CC(=O)CCc1c(C)[nH]c2ccccc2c1=O`, in test [1], the cell count was determined as 360. In addition, the inhibition in test [1] was 9.1% (inactive); in test [3], -3.8% (inactive); in test [7] it was -9.69% (inactive); in test [8] it was -2.97% (inactive). For the same compound, the inhibition of aggregation in test [2] is -8.9% (inactive). Moreover, the results for the nuclei count in test [2] and in test [3] were 123% and 102%, respectively. Also, the fluorescence slope in test [4] is -0.523 (inactive). Moreover, the NADPH fluorescence slope in test [5] is 6.6e-05 (inactive). Also, the slope in test [6] is 0.00588 (inactive).

`CC1(C)Cc2ccccc2C(N)=C1C#N`: the cell count in test [1] came to 331. Besides, the inhibition in test [1] was -0.8% (inactive); in test [3], 9.4% (inactive); in test [7], -11.4% (inactive); in test [8], -26.4% (inactive). Further, the inhibition of aggregation in test [2] is 35.2% (active). Further, the nuclei count amounted to 71.1% in test [2] and 102% in test [3]. In test [4], the fluorescence slope is -0.479 (inactive). In addition, in test [5], the NADPH fluorescence slope is 2e-05 (inactive). The slope in test [6] was 0.00508 (inactive).

Take `CCn1c(=S)ccc2ccc(OC)cc21`: the cell count in test [1] was found to be 296. For the same compound, the inhibition in test [1] was 5.3% (inactive); in test [3], -13.4% (inactive); in test [7] it was -6.3% (inactive); in test [8], 29% (inactive). Moreover, the inhibition of aggregation in test [2] was -4.2% (inactive). In addition, the nuclei count is 77.6% in test [2] and 120% in test [3]. Further, the fluorescence slope in test [4] was -0.599 (inactive). Further, the NADPH fluorescence slope in test [5] is -9.6e-06 (inactive). In test [6], the slope was 0.0055 (inactive).

With `CC1=C(C(N)=O)C(c2ccncc2)n2nc(-c3ccccc3Cl)nc2N1` (centres undefined), in test [1], the cell count was determined as 617. In addition, the inhibition in test [1] was 0% (inactive); in test [3], -1.2% (inactive); in test [7], 3.63% (inactive); in test [8], 21.9% (inactive). Further, in test [2], the inhibition of aggregation was 5.7% (inactive). Moreover, the nuclei count in test [2] was 92.1%; in test [3], 109%. Also, the fluorescence slope in test [4] was -0.528 (inactive). For the same compound, the NADPH fluorescence slope in test [5] is -2.9e-05 (inactive). The slope in test [6] is 0.00735 (inactive).

For the compound `CC(=NCC1CCNCC1)C1=C(O)CC(C)(C)CC1=O`, the cell count in test [1] worked out at 663. The inhibition in test [1] is -11% (inactive); in test [3], 12.1% (inactive); in test [7] it was 4.83% (inactive); in test [8], 23.6% (inactive). For the same compound, in test [2], the inhibition of aggregation was -14.1% (inactive). Besides, the nuclei count was determined as 113% in test [2] and 132% in test [3]. Moreover, the fluorescence slope in test [4] is -0.499 (inactive). In addition, in test [5], the NADPH fluorescence slope was 4e-06 (inactive). Further, the slope in test [6] was 0.00593 (inactive).

For `Cc1cccc2cc(COC(=O)C(C)(C)C)c(=O)[nH]c12`, the cell count in test [1] came out at 364. In addition, the inhibition in test [1] was 5.1% (inactive); in test [3] it was 14.2% (inactive); in test [7], 10.9% (inactive); in test [8] it was 22.5% (inactive). Besides, the inhibition of aggregation in test [2] was 2.3% (inactive). Besides, the results for the nuclei count in test [2] and in test [3] were 102% and 89.1%, respectively. For the same compound, the fluorescence slope in test [4] was -0.471 (inactive). Besides, the NADPH fluorescence slope in test [5] is 3.7e-06 (inactive). Moreover, the slope in test [6] was 0.0027 (inactive).

With `CN(C1CCS(=O)(=O)C1)S(=O)C12CC3CC(CC(C3)C1)C2` (centres undefined), the cell count in test [1] is 150. Also, the inhibition in test [1] was 23.1% (inactive); in test [3] it was 1.8% (inactive); in test [7], -4.43% (inactive); in test [8], 99.5% (active). Besides, the inhibition of aggregation in test [2] is -16% (inactive). Further, the nuclei count in test [2] turned out to be 98%; in test [3], 95.7%. For the same compound, the fluorescence slope in test [4] was -0.533 (inactive). Moreover, the NADPH fluorescence slope in test [5] is -3.6e-05 (inactive). For the same compound, the slope in test [6] is 0.00528 (inactive).

With `Cc1ccc(CCNC(=O)C2CCN(S(=O)(=O)c3ccc4c(c3)CCC(=O)N4)CC2)cc1`, in test [1], the cell count was 742. Further, the inhibition is 2.2% (inactive) in test [1], 27% (inactive) in test [3], -8.22% (inactive) in test [7] and -0.993% (inactive) in test [8]. For the same compound, in test [2], the inhibition of aggregation is -19.2% (inactive). For the same compound, the results for the nuclei count in test [2] and in test [3] were 114% and 102%, respectively. Besides, the fluorescence slope in test [4] is -0.56 (inactive). In test [5], the NADPH fluorescence slope is 1.8e-05 (inactive). In addition, the slope in test [6] was 0.00653 (inactive).

`CC1CN(C(=O)c2cc3cc(Cl)cc(Cl)c3oc2=O)CC(C)O1` (centres undefined): the cell count in test [1] is 365. In addition, the inhibition in test [1] was 5.6% (inactive); in test [3] it was -24.5% (inactive); in test [7], 11.6% (inactive); in test [8] it was 23.5% (inactive). Also, the inhibition of aggregation in test [2] is 1% (inactive). The nuclei count in test [2] is 104%; in test [3], 100%. In addition, the fluorescence slope in test [4] was -0.474 (inactive). Also, in test [5], the NADPH fluorescence slope was -4.7e-06 (inactive). In addition, the slope in test [6] was 0.00693 (inactive).

For the compound `Cc1cc(C)cc(NC(=O)CCNS(=O)(=O)c2ccc3c(c2)oc(=O)n3C)c1`, the cell count in test [1] was found to be 755. Also, the inhibition in test [1] was -14.1% (inactive); in test [3], -79.9% (inactive); in test [7], 20.7% (inactive); in test [8] it was 22.7% (inactive). The inhibition of aggregation in test [2] is -14.6% (inactive). Also, the nuclei count in test [2] turned out to be 120%; in test [3], 100%. The fluorescence slope in test [4] is -0.601 (inactive). In test [5], the NADPH fluorescence slope was -3.2e-05 (inactive). For the same compound, the slope in test [6] was 0.00584 (inactive).

Take `Cc1cc(C)nc(NC2=NCC(=O)N2c2ccccc2Br)n1`: in test [1], the cell count was determined as 899. Also, the inhibition in test [1] was -1.7% (inactive); in test [3], -29.3% (inactive); in test [7] it was 17.3% (inactive); in test [8], 40.3% (inactive). Further, the inhibition of aggregation in test [2] is -2.1% (inactive). For the same compound, the nuclei count stood at 92.9% in test [2] and 115% in test [3]. Moreover, in test [4], the fluorescence slope is -0.4 (inactive). The NADPH fluorescence slope in test [5] was 9.8e-06 (inactive). Moreover, the slope in test [6] was 0.00564 (inactive).

Consider `O=C(NCc1ccco1)c1csc(Nc2ccccc2Cl)n1`, for which, in test [1], the cell count was found to be 484. Besides, the inhibition in test [1] is -6.2% (inactive); in test [3], -144% (inactive); in test [7] it was -50.5% (inactive); in test [8], -12.9% (inactive). Besides, the inhibition of aggregation in test [2] is -0.3% (inactive). Besides, the nuclei count in test [2] is 118%; in test [3] it was 233%. Besides, the fluorescence slope in test [4] is -0.503 (inactive). For the same compound, the NADPH fluorescence slope in test [5] is -3.4e-05 (inactive). In addition, the slope in test [6] is 0.0062 (inactive).

The record behind these values is PubChem BioAssay.
